# Assay results: PubChem BioAssay AID686978 (National Center for Advancing Translational Sciences (NCATS), 2013)
# Out of some 420,000 compounds screened, about 64,000 (15%) were called active. Roughly 27% stayed inconclusive and do not appear here. The call rests on the fitted dose curve; in most records, active means well fitted inhibition curve with a large enough effect; inconclusive means small, poorly fitted or top-dose-only effect; inactive means flat fitted curve, though single readings scatter. Not all results are given here. Entries that show only a call come without a potency.
# Assay: qHTS for Inhibitors of human tyrosyl-DNA phosphodiesterase 1 (TDP1): qHTS in cells in absence of CPT; further: nearly all actives have a fitted effect of over 55% in size
# Conditions: DT40 Tdp1-/- hTDP1 cells, no CPT, ATP luminescence, 48 h; activity change, negative = growth inhibition: at 46.2 µM (top of the series)
# Summary of the method: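 Stably hTDP1-transfected Tdp1-null chicken DT40 cells were treated with library compounds minus camptothecin and grown for at least 48 hr at 37 °C, after which cellular ATP was quantified by luminescence.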
# Potency means the concentration at half of the fitted maximal effect.
row,Structure (SMILES),Potency
1,CN(C)S(=O)(=O)c1ccc(Oc2ccc(S(=O)(=O)N(C)C)cc2)cc1,18.4 µM (active)
2,CCOc1cc(C(C(=O)NCC2CCCO2)N(C(=O)Cn2nnc3ccccc32)c2cccc(OC)c2)ccc1O (stereo not drawn),inactive
3,Cc1ccc(CNC(=O)c2ccc(CS(=O)Cc3cccc(Cl)c3)o2)cc1 (stereo not drawn),inactive
4,CC(=O)Oc1cccc(N2C(=O)C3CC=C(Cl)CC3C2=O)c1 (stereo not drawn),inactive
5,C[C@H]1CN([C@@H](C)CO)S(=O)(=O)c2ccc(Br)cc2O[C@H]1CN(C)C(=O)c1cnccn1,inactive
6,COc1ccc(Cl)cc1S(=O)(=O)Nc1cccc(C(=O)O)c1,inactive
7,COc1ccc(/C=C2\N=C3CCCN3C2=O)cc1,inactive
8,CCOc1ccc(CNC(=O)C2CCCN(S(=O)(=O)N(CC)c3ccc(OCC)cc3)C2)cc1 (stereo not drawn),20.6 µM (active)
9,CC(C)(C)NC(=O)C(CCc1ccccc1)n1c(=O)c(-c2ccccc2)nc2ccccc21 (stereo not drawn),2.91 µM (active)
10,Cc1cc2nc3n(c2cc1C)CC1CC(C(=O)NCCC(C)C)N(C)C31 (stereo not drawn),inactive
11,Cn1c(C(=O)N2CCC(C(N)=O)CC2)cc2c(=O)n(C)c3ccccc3c21,inactive
12,O=C(Nc1cccc(F)c1)c1coc(=O)c(Br)c1,2.31 µM (active)
13,O=C(N[C@H]1CC[C@H](CC(=O)N2CCCCC2)O[C@@H]1CO)c1cccc(F)c1,inactive
14,COc1ccc(CNC(=O)C(=O)N2CCC3(CC2)OCCN3S(=O)(=O)c2ccc(C)cc2)cc1,inactive
15,COc1ccccc1-c1n[nH]nc1C1=CC(=O)CC(C)(C)C1,inactive
16,Cc1nc(-c2ccc(F)cc2)c(CC(=O)Nc2cccc(S(=O)(=O)N3CCOCC3)c2)s1,inactive
17,CCOc1ccccc1Nc1ccc2nonc2c1[N+](=O)[O-],inactive
18,COC(=O)c1sccc1NN1C(=O)c2ccccc2C1=O,inactive
19,O=C(COc1ccc(Br)cc1)OCC(=O)c1ccc[nH]1,inactive
20,CC1CC(C)CN(C/C=C/c2ccccc2[N+](=O)[O-])C1 (stereo not drawn),inactive
21,Cc1cc(O)c(Sc2ccccc2)c(=O)o1,inactive
22,CN1CCN(/N=C/c2ccc(C#N)cc2)CC1,inactive
23,Cc1cccc2c1N(CCOc1ccccc1)C(=O)C2=O,1.3 µM (active)
24,COc1cc(=O)n2c(c1C(=O)NC(C)c1ccco1)CCN(C(=O)c1cn3ccc(C)cc3n1)CC2 (stereo not drawn),inactive
25,O=C(Nc1cc(-c2nn(CC(=O)N3CCCCC3)c(=O)c3ccccc23)ccc1N1CCOCC1)c1ccc(Cl)cc1,inactive

row,Structure (SMILES),Potency
1,CCOc1cc(NS(=O)(=O)c2ccc(OC)cc2)c(OCC)cc1NC(C)=O,inactive
2,NC(=O)COc1ccccc1C(=O)NC12CC3CC(CC(C3)C1)C2,inactive
3,CC(C)(CNC(=O)Cc1ccc(Cl)cc1Cl)N1CCOCC1,inactive
4,O=C(CN1CCN(c2cccc(Cl)c2)CC1)Nc1ccc(S(=O)(=O)N2CCOCC2)cc1,8.2 µM (active)
5,Cc1cc(NC(=O)CSc2nnc(Nc3ccccc3F)s2)no1,inactive
6,O=C(COc1ccc(S(=O)(=O)N2CCCCC2)cc1)NCc1ccccn1,inactive
7,O=C(NCCc1ccccc1)c1ccc2c(c1)N(Cc1ccc(F)cc1)C(=O)c1ccccc1S2(=O)=O,13 µM (active)
8,CCOc1ncccc1C(=O)NCCc1ccc(OC)cc1,20.6 µM (active)
9,O=C(COC(=O)c1ccc(F)cc1F)Nc1ncccn1,inactive
10,CC(=O)Nc1ccc(SCC(=O)NC(=O)c2ccc(Cl)cc2)cc1,inactive
11,CCc1nnc(NS(=O)(=O)c2ccc(NC(=O)c3cccc(OC(F)(F)C(F)F)c3)cc2)s1,inactive
12,Nc1ccc(SCCN2C(=O)c3ccccc3C2=O)cc1,inactive
13,c1ccc(Cc2c(-c3ccco3)nc3c4ccccc4ccn23)cc1,20.6 µM (active)
14,CCN(CC(=O)NCc1cccs1)S(=O)(=O)c1ccc(NC(C)=O)cc1,inactive
15,Cc1cnc(CNc2ncncc2-c2ccccc2Cl)cn1,inactive
16,Cc1ccc(S(=O)(=O)N2CCN(C(=O)COC(=O)c3c(C)noc3C)CC2)c(C)c1,inactive
17,CCOC(=O)N1CCC(NC(=O)C(C)n2c3ccccc3c3cnn(C)c(=O)c32)CC1 (stereo not drawn),inactive
18,COc1cccc(NC(=O)CSc2nnc(C3CCCCC3)n2N)c1,inactive
19,CN(Cc1ccccc1)C(=O)c1cn(C)c2ccc(S(=O)(=O)N(C)C3CCCCC3)cc2c1=O,inactive
20,C=C(C)CNC(=S)N/N=C/c1ccccc1OCC(=O)O,inactive
21,O=S(=O)(NC1CC1)c1ccc(F)c(F)c1,inactive
22,O=S1(=O)CC/C(=N\Nc2ccc(F)cc2)c2ccsc21,inactive
23,Cc1ccc(Oc2cnn(-c3ccccc3)c(=O)c2Br)cc1,inactive
24,Cc1cccc(NC(=O)CSc2nc3c(c(=O)[nH]2)CCC3)c1C,inactive
25,CCC(C)[C@H]1COCCS(=O)(=O)N1Cc1ccc(C)cc1 (stereo partly drawn),inactive

row,Structure (SMILES),Potency
1,Fc1ccccc1Cc1ccc(Cl)nn1,inactive
2,O=C(c1ccc(F)cc1)N1CCCC(C(=O)N2CCCCC2)C1 (stereo not drawn),inactive
3,Cc1ccc(Cn2ccc(NC(=O)C3C4CCC(C4)C3C(=O)O)n2)cc1 (stereo not drawn),inactive
4,Cc1nc2ncnn2c(C)c1CCC(=O)N1CCN(C(=O)c2ccco2)CC1,inactive
5,C=CC[C@@H](CC(=O)NCCO)C(=O)N[C@H](C)COC(=O)[C@@H](CC=C)CC(=O)OC(C)(C)C,inactive
6,CNC(=O)C(NC(=O)c1ccccc1)=C(C)C,inactive
7,O=C(NCc1nnc(SCC(=O)N2CCC(Cc3ccccc3)CC2)o1)c1ccco1,inactive
8,COc1ccc(CCc2nnc(CCC(=O)NCc3cnn(-c4ccccc4C)c3)o2)cc1,inactive
9,Cc1c(CCOC(=O)CC23CC4CC(CC(C)(C4)C2)C3)sc[n+]1Cc1ccc([N+](=O)[O-])cc1,18.4 µM (active)
10,COc1ccccc1C(=O)Nc1ccnn1C1CCN(Cc2cnn(C)c2)CC1,inactive
11,CNc1nc(-c2ccccc2)cc(-c2ccccc2)n1,inactive
12,COc1cccc2cc(C(C)N(CCCN3CCOCC3)C(=O)Nc3ccc(Cl)cc3)oc12 (stereo not drawn),23.1 µM (active)
13,O=c1[nH]c(CCl)nc2cc(-c3ccc(Cl)cc3)sc12,2.31 µM (active)
14,NC(=O)CC[C@@H]1NC(=O)[C@H](CO)NC(=O)c2cc([N+](=O)[O-])cc(I)c2NCC[C@@H](C(N)=O)NC1=O,inactive
15,COc1cc(C(=O)NCc2nnc(SCC(=O)Nc3nc4ccc(C)cc4s3)o2)cc(OC)c1OC,4.61 µM (active)
16,Cc1ccc(NS(=O)(=O)c2ccc3c(c2)CC(=O)N3)cc1Cl,inactive
17,O=C(Cc1ccc([N+](=O)[O-])cc1)N/N=C/c1ccco1,inactive
18,CSCCC(NC(=O)c1cc([N+](=O)[O-])cc([N+](=O)[O-])c1)c1nc2ccccc2[nH]1 (stereo not drawn),16.4 µM (active)
19,O=C(NCCCn1ccnc1)c1cc(Br)c(Br)s1,inactive
20,Cc1ccc(C(=O)NNC(=O)C(C)Oc2ccc3ccccc3c2)o1 (stereo not drawn),inactive
21,Cc1cc(C)c(NC(=O)CN2CCOCCOCCOCCOCC2)c(C)c1,inactive
22,Cc1cc(C)cc(OCC(=O)Nc2nc3ccc([N+](=O)[O-])cc3s2)c1,inactive
23,CC(C)(C)c1ccc(NC(=O)COC(=O)CCc2nc3ccccc3c(=O)[nH]2)cc1,inactive
